# Reference: PubChem BioAssay AID686978 (National Center for Advancing Translational Sciences (NCATS), 2013)
# Among all 420,000 compounds or so, about 64,000 (15%) were called active. Not shown: some 27% with an inconclusive outcome. The call rests on the fitted dose curve; in most records, active means well fitted inhibition curve with a large enough effect; inconclusive means small, poorly fitted or top-dose-only effect; inactive means flat fitted curve, though single readings scatter. The list is a sample of the results. A call without a number means that no potency is given here.
# Assay: qHTS for Inhibitors of human tyrosyl-DNA phosphodiesterase 1 (TDP1): qHTS in cells in absence of CPT; further: nearly all actives have a fitted effect of over 55% in size
# Conditions: DT40 Tdp1-/- hTDP1 cells, no CPT, ATP luminescence, 48 h; activity change, negative = growth inhibition: at 46.2 µM (top of the series)
# Outline: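 No-CPT arm: Tdp1-/-;hTDP1 DT40 cells (400/well) plus compounds, incubated ≥48 hr at 37 °C. Readout CellTiter-Glo luminescence.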
# Potency means the concentration at half of the fitted maximal effect.
row,SMILES,Potency
1,CC(C)(C)NC(=O)NC(=O)COC(=O)C1c2ccccc2Oc2ccccc21,inactive
2,COc1cc(/C=C/CNC[C@H]2O[C@@H](n3cnc(C(N)=O)n3)[C@H](O)[C@@H]2O)ccc1O,inactive
3,O=C(CSc1nc2[nH]ncc2c(=O)[nH]1)Nc1ccc(F)cc1,inactive
4,O=C(COc1ccc(/C=N/NC(=O)c2ccc(O)cc2)cc1)Nc1ccc([N+](=O)[O-])cc1,inactive
5,Cc1ccc(NC(=O)Cn2cnc3nc4c(cc3c2=O)CCCC4)cc1Cl,inactive
6,N#Cc1nc(COc2ccc(Cl)cc2)oc1N1CCCC1,inactive
7,CCOC(=O)c1[nH]c2c(c1-c1ccccc1)C(=O)CC(c1ccc(Cl)cc1)C2 (stereo not drawn),inactive
8,COc1c(C)cc(C(=O)C2CCCN(S(=O)(=O)c3c(C)noc3C)C2)cc1C (stereo not drawn),16.4 µM (active)
9,C=CCC(NC(=O)Cc1ccccc1)C(=O)NCCC (stereo not drawn),inactive
10,CCOc1ccc(NC(=O)CCC(=O)NNC(=O)NC2CCCCC2)cc1,inactive
11,CCOc1cccc(NC(=O)CC#N)c1,inactive
12,O=C(COc1ccccc1F)NNC(=O)c1ccc(N2CCCCC2)c([N+](=O)[O-])c1,inactive
13,CCN1CCN(Cc2nc3c(c(=O)n(C)c(=O)n3C)n2CC(=O)c2ccccc2)CC1,inactive
14,S=C(Nc1ccc(Cl)cc1Cl)N1CCCC1,inactive
15,CCOC(=O)CSc1nnc(CNc2ccc(F)cc2)o1,inactive
16,O=C(O)c1ccc(NC(=O)c2ccc(COc3ccc(Cl)cc3)o2)cc1,inactive
17,O=C(CN1C(=O)c2ccc([N+](=O)[O-])cc2C1=O)Nc1nnc(C2CC2)s1,inactive
18,OCCCNc1nccc(-c2cc(Nc3cccc(Cl)c3)ncn2)n1,0.731 µM (active)
19,O=C(COC(=O)CNS(=O)(=O)c1ccc(F)c(F)c1F)NC1CCCC1,inactive
20,CCC(Cc1ccccc1)NC(=O)C1CCCCC1 (stereo not drawn),inactive
21,CC(C)(C)NS(=O)(=O)CC12CCC(CC1=O)C2(C)C (stereo not drawn),inactive
22,COc1ccc(CNC(=O)c2c(C)cc(=O)oc2C)cc1OC,inactive
23,CC(NC(=O)c1ccco1)C(=O)Nc1nc(-c2ccccn2)cs1 (stereo not drawn),5.8 µM (active)
24,Cc1ccc(N(NC(=O)C(C)(C)O)C(=O)c2ccccc2)cc1C,inactive
25,CN1/C(=c2/s/c(=C3/C(=O)N(c4ccccc4)NC3=Nc3ccccc3)n(C)c2=O)C(C)(C)c2ccccc21,11.6 µM (active)
26,Cc1cccc(C(=O)Nc2ccc(C(=O)/C=C/c3cccs3)cc2)c1,16.4 µM (active)
27,Cc1sc2nc(CSCC(=O)Nc3c(Cl)cccc3Cl)[nH]c(=O)c2c1C,9.2 µM (active)
28,Cc1nc(-c2ccccc2)sc1C(=O)/C=C/c1ccccc1,18.4 µM (active)
